# Source: article PMC7862700, “An all-to-all approach to the identification of sequence-specific readers for epigenetic DNA modifications on cytosine”
# Experiments:
# Assay in all cases: DAPPL (digital affinity profiling via proximity ligation, sequencing); 10 mM Tris-HCl pH 7.5, 50 mM NaCl, 1 mM DTT, 4% glycerol, room temperature, 30 min; GST-TFs on glutathione beads, 16-mer random dsDNA library, 0.1% formaldehyde crosslink after washing; high values mean tight binding
# FEV = target: T1, FEV (Homo sapiens, UniProt Q99581 1-238); conditions: protein: recombinant; tags: N-terminal GST; dsDNA, one strand shown
# T1 sequence: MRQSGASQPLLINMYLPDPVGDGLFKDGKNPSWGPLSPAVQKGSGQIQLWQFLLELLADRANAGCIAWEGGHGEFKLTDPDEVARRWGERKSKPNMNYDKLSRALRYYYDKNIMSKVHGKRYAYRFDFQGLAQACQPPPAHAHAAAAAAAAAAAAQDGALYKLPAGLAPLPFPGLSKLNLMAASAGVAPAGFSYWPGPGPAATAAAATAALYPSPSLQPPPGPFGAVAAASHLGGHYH
# Summary of the method: (§1)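 Binding signal is defined as a hexamer's read frequency for one factor over its frequency for the tag-only sample. To obtain reads, GST-fused human transcription factors were expressed in yeast, captured on glutathione beads, barcoded with DNA and pooled with that sample. Pools met 200 nmole of a 16-mer random double-stranded DNA library in Tris/NaCl/DTT/glycerol buffer for 30 min at room temperature before washing, 0.1% formaldehyde crosslinking, proximity ligation (BsaI/T4 ligase, 1 h, 37 °C), PCR and Illumina NextSeq500 sequencing.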
# ETV5 = ETV5 (Homo sapiens, UniProt P41161 1-510); conditions: protein: recombinant; tags: N-terminal GST; dsDNA, one strand shown
# Summary of the method: as §1
# HSF1 = HSF1 (Homo sapiens, UniProt Q00613 1-529); conditions: protein: recombinant; tags: N-terminal GST; chain copies: 3; dsDNA, one strand shown
# Summary of the method: as §1
# SPIC = target: T2, SPIC (Homo sapiens, UniProt Q8N5J4 1-248); conditions: protein: recombinant; tags: N-terminal GST; dsDNA, one strand shown
# T2 sequence: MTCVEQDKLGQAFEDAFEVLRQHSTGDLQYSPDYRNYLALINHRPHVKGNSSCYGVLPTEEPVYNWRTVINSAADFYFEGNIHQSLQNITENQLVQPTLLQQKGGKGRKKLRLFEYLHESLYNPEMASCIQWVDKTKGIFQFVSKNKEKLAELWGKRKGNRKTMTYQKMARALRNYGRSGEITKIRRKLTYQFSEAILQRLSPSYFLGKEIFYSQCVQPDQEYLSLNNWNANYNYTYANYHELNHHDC
# Summary of the method: as §1
# ELF4 = ELF4 (Homo sapiens, UniProt Q99607 1-663); conditions: protein: recombinant; tags: N-terminal GST; dsDNA, one strand shown
# Summary of the method: as §1
# ELK4 = target: T3, ELK4 (Homo sapiens, UniProt P28324-2 1-405); conditions: protein: recombinant; tags: N-terminal GST; dsDNA, one strand shown
# T3 sequence: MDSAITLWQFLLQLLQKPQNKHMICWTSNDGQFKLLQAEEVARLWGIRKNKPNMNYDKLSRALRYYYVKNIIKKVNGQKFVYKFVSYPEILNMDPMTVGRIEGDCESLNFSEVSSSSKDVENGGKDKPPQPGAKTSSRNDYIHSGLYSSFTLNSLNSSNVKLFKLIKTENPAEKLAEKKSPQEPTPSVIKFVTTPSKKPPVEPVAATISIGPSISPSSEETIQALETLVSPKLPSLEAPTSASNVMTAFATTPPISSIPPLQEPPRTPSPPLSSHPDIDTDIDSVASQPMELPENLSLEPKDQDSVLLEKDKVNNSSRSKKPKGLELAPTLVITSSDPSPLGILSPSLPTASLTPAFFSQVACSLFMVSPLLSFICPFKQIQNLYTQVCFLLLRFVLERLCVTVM
# Summary of the method: as §1
# ETV2 = target: T4, ETV2 (Homo sapiens, UniProt O00321 1-342); conditions: protein: recombinant; tags: N-terminal GST; dsDNA, one strand shown
# T4 sequence: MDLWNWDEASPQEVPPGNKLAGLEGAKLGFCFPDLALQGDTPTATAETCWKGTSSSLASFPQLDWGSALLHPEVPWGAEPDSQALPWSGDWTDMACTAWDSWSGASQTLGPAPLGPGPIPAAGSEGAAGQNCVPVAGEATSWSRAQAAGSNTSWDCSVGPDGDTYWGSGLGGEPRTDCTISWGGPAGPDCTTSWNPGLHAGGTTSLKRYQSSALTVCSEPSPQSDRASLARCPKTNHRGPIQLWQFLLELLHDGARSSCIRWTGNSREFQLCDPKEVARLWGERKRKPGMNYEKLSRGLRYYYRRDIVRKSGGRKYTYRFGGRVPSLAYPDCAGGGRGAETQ
# Summary of the method: as §1
# ELF3 = target: T5, ELF3 (Homo sapiens, UniProt P78545 1-371); conditions: protein: recombinant; tags: N-terminal GST; dsDNA, one strand shown
# T5 sequence: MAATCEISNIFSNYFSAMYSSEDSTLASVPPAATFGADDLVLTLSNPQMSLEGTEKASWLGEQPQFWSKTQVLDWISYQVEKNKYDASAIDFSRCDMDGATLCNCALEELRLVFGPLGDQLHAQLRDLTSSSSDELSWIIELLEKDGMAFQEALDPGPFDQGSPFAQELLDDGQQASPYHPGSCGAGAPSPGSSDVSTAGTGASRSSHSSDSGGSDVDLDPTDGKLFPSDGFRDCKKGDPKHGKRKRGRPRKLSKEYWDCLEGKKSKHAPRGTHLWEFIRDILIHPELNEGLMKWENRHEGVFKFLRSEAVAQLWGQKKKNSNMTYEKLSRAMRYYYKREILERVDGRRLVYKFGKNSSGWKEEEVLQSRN
# Summary of the method: as §1
# CRX = CRX (Homo sapiens, UniProt O43186 1-299); conditions: protein: recombinant; tags: N-terminal GST; dsDNA, one strand shown
# Summary of the method: as §1
# ETV1 = ETV1 (Homo sapiens, UniProt P50549 1-477); conditions: protein: recombinant; tags: N-terminal GST; dsDNA, one strand shown
# Summary of the method: as §1
# ERF = target: T6, ERF (Homo sapiens, UniProt P50548 1-548); conditions: protein: recombinant; tags: N-terminal GST; dsDNA, one strand shown
# T6 sequence: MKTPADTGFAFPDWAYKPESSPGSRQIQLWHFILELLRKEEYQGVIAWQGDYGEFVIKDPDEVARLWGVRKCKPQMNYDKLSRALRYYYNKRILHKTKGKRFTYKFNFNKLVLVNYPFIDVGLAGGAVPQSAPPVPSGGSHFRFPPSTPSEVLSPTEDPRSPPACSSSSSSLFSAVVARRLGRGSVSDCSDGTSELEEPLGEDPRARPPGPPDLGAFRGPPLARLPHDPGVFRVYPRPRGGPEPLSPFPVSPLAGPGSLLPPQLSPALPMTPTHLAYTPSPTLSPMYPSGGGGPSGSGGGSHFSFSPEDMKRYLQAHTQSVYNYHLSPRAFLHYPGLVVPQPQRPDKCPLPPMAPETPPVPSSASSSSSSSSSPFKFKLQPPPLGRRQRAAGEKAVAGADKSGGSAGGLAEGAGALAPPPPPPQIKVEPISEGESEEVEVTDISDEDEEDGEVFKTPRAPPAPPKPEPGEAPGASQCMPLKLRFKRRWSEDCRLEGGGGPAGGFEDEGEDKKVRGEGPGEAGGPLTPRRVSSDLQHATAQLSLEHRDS
# Summary of the method: as §1
# ETV3L = target: T7, ETV3L (Homo sapiens, UniProt Q6ZN32 1-361); conditions: protein: recombinant; tags: N-terminal GST; dsDNA, one strand shown
# T7 sequence: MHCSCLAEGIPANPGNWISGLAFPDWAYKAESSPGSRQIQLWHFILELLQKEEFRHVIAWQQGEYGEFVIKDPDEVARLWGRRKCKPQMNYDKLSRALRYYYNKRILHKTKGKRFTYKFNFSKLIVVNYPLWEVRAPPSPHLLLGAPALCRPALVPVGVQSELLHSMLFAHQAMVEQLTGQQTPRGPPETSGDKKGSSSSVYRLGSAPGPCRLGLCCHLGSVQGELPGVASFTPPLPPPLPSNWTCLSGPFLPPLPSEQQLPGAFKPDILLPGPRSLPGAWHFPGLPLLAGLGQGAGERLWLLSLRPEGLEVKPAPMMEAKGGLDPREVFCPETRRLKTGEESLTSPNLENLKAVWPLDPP
# Summary of the method: as §1
# ETS2 = target: T8, ETS2 (Homo sapiens, UniProt P15036 1-469); conditions: protein: recombinant; tags: N-terminal GST; dsDNA, one strand shown
# T8 sequence: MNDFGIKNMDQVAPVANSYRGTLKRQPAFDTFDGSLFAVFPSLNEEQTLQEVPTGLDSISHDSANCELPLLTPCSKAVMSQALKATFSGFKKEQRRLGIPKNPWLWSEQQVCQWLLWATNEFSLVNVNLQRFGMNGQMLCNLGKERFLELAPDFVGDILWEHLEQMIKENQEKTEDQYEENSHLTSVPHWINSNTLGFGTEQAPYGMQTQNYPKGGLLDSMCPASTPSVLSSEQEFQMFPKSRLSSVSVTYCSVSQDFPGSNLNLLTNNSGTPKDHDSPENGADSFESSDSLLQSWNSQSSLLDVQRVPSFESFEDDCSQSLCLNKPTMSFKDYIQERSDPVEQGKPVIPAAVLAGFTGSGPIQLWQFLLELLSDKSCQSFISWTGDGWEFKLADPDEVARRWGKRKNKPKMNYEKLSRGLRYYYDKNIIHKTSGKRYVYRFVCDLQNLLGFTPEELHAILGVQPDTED
# Summary of the method: as §1
# SPDEF = target: T9, SPDEF (Homo sapiens, UniProt O95238 1-335); conditions: protein: recombinant; tags: N-terminal GST; dsDNA, one strand shown
# T9 sequence: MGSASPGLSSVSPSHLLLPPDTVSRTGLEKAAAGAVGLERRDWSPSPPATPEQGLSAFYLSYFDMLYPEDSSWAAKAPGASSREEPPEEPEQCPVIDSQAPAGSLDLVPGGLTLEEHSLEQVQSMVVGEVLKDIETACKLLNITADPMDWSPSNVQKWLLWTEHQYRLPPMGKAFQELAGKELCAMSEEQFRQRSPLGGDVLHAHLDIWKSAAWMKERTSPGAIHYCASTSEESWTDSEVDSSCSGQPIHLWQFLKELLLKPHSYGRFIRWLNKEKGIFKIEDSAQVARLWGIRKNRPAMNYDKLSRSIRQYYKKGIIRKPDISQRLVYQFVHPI
# Summary of the method: as §1
# ETV7 = target: T10, ETV7 (Homo sapiens, UniProt Q9Y603 1-341); conditions: protein: recombinant; tags: N-terminal GST; dsDNA, one strand shown
# T10 sequence: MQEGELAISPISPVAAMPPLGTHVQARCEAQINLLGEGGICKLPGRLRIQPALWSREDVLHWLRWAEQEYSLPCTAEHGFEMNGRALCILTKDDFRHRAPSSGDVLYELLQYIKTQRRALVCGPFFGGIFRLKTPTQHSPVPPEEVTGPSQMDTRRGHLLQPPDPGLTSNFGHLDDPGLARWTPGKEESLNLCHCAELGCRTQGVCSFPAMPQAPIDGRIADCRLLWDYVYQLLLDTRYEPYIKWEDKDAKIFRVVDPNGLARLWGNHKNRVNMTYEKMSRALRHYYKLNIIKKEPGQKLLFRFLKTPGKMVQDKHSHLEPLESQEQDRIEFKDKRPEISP
# Summary of the method: as §1
# ELF5 = target: T11, ELF5 (Homo sapiens, UniProt Q9UKW6-2 1-255); conditions: protein: recombinant; tags: N-terminal GST; dsDNA, one strand shown
# T11 sequence: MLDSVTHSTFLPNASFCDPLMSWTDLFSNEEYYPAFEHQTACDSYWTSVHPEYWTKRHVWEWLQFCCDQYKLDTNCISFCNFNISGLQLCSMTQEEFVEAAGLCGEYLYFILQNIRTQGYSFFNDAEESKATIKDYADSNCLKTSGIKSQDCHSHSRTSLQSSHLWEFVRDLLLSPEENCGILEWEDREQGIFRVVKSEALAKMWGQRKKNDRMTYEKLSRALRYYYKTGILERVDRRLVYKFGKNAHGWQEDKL
# Summary of the method: as §1
# ETV3 = target: T12, ETV3 (Homo sapiens, UniProt P41162-2 1-143); conditions: protein: recombinant; tags: N-terminal GST; dsDNA, one strand shown
# T12 sequence: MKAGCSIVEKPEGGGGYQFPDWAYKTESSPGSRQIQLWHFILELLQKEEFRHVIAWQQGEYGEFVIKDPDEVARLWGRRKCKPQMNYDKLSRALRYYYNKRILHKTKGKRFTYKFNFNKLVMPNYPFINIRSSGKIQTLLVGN
# Summary of the method: as §1
# ETV6 = ETV6 (Homo sapiens, UniProt P41212 1-452); conditions: protein: recombinant; tags: N-terminal GST; dsDNA, one strand shown
# Summary of the method: as §1
# Chain of HSF1 (Q00613 whole entry): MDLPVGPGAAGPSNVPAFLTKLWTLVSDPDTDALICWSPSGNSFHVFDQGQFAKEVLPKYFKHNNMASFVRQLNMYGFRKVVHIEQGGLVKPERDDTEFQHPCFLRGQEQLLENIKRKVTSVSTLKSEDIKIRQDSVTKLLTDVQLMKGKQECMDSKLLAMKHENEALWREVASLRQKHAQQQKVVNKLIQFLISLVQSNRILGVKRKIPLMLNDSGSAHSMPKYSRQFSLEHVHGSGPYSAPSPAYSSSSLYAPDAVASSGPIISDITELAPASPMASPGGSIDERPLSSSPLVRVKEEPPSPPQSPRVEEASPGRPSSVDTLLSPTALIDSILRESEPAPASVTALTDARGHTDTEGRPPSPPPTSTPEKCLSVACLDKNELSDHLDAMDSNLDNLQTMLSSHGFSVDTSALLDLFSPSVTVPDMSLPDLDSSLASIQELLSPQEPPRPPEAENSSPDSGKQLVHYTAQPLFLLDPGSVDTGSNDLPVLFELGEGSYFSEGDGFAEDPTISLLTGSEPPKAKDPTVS
# Chain of ELF4 (Q99607 whole entry): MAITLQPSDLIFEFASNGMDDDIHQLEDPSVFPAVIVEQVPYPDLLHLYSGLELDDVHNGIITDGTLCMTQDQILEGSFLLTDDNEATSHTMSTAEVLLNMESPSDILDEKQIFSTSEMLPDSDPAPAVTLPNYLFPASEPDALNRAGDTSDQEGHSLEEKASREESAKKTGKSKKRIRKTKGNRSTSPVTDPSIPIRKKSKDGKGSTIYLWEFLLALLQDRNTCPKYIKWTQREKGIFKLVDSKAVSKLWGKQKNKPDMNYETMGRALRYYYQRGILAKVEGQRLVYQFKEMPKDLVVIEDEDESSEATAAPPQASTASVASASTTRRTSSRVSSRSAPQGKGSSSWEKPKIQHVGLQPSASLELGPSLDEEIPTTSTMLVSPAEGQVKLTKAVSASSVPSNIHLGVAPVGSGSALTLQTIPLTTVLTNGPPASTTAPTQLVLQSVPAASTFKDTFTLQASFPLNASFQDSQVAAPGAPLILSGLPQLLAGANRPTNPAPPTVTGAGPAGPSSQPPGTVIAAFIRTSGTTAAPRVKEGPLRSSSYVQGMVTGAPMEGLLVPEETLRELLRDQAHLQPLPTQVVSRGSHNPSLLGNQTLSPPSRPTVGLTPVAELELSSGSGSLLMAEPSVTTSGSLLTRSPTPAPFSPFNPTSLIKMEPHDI
# Chain of CRX (O43186 whole entry): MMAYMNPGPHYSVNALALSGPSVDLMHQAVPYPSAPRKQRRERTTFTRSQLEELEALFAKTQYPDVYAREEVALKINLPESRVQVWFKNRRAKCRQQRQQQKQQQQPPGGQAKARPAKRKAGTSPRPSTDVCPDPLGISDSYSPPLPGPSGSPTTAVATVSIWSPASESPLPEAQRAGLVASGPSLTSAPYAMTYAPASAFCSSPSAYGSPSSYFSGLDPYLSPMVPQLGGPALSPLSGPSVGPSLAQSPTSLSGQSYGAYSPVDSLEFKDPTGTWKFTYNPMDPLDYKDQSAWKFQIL
# Chain of ETV6 (P41212 whole entry): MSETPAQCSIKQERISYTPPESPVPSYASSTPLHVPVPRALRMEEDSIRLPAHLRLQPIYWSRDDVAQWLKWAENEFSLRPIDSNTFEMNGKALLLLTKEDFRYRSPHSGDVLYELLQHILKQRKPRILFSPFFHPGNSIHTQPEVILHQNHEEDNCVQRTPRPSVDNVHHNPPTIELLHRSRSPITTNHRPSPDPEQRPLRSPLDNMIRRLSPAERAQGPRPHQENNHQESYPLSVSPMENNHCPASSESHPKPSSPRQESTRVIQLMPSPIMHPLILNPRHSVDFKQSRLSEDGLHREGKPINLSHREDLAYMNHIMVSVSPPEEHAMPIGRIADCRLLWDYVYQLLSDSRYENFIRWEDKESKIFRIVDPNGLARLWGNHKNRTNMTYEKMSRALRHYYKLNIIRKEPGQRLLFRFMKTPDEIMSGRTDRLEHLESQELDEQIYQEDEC
# Chain of ETV5 (P41161 whole entry): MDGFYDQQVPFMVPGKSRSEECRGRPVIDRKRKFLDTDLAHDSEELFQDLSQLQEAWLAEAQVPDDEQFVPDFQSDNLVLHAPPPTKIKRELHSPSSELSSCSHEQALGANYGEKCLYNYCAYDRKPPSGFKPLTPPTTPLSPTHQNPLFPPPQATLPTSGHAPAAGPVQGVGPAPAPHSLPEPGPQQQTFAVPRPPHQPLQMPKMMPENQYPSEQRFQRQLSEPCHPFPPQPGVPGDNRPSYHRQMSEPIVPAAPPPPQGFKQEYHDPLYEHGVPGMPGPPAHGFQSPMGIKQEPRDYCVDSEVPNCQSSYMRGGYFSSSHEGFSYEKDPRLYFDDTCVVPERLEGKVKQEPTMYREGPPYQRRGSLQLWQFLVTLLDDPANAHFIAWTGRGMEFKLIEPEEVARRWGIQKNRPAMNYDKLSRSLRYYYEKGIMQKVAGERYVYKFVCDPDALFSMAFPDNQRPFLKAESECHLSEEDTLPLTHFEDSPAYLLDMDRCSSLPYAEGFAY
# Chain of ETV1 (P50549 whole entry): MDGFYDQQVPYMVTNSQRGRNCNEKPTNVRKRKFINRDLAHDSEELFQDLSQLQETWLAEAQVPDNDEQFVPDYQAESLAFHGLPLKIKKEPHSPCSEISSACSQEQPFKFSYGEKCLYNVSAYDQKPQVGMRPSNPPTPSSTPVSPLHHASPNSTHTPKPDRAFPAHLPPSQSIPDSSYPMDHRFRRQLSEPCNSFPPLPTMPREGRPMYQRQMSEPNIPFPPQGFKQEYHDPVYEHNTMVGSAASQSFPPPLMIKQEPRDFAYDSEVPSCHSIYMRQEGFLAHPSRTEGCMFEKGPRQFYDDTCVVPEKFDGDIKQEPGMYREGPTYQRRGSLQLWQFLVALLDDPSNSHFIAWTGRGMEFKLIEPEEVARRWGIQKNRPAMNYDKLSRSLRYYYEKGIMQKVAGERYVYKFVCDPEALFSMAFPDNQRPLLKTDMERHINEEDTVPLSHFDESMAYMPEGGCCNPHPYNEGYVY
sequence,measurement,setting,value
CTATAC,binding signal,FEV,"1.3 fold enrichment (6-mer frequency, TF over GST control)"
same,binding signal,ETV5,"1.22 fold enrichment (6-mer frequency, TF over GST control)"
same,binding signal,HSF1,"1.14 fold enrichment (6-mer frequency, TF over GST control)"
same,binding signal,SPIC,"1.21 fold enrichment (6-mer frequency, TF over GST control)"
same,binding signal,ELF4,"1.29 fold enrichment (6-mer frequency, TF over GST control)"
same,binding signal,ELK4,"1.07 fold enrichment (6-mer frequency, TF over GST control)"
same,binding signal,ETV2,"1.4 fold enrichment (6-mer frequency, TF over GST control)"
same,binding signal,ELF3,"1.24 fold enrichment (6-mer frequency, TF over GST control)"
same,binding signal,CRX,"1.19 fold enrichment (6-mer frequency, TF over GST control)"
same,binding signal,ETV1,"1.29 fold enrichment (6-mer frequency, TF over GST control)"
same,binding signal,ERF,"1.21 fold enrichment (6-mer frequency, TF over GST control)"
same,binding signal,ETV3L,"1.19 fold enrichment (6-mer frequency, TF over GST control)"
same,binding signal,ETS2,"1.28 fold enrichment (6-mer frequency, TF over GST control)"
same,binding signal,SPDEF,"1.39 fold enrichment (6-mer frequency, TF over GST control)"
same,binding signal,ETV7,"1.19 fold enrichment (6-mer frequency, TF over GST control)"
same,binding signal,ELF5,"1.26 fold enrichment (6-mer frequency, TF over GST control)"
same,binding signal,ETV3,"1.24 fold enrichment (6-mer frequency, TF over GST control)"
same,binding signal,ETV6,"1.28 fold enrichment (6-mer frequency, TF over GST control)"
